SMILES strings stand for the structures. Counter-ions that a name gives are not always drawn. ± gives the standard deviation of the averaged measurements.

The test system of this experiment is Toxoplasma gondii RH (in HFF). Nature of the experiment: parasite growth relative to the screen mean (all compounds = 100%); higher = less inhibition of parasite growth. To be noted: 5 µM; 72 h; oxygen 21 %. In a few lines:
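Library compounds, held as 10 mM DMSO stocks, were pinned to 5 µM final onto confluent human foreskin fibroblasts in 96-well plates. The cells were infected within 2 h with RH β-Gal–GFP Toxoplasma (MOI 1:5), grown 72 h at 21% O2, and assayed for parasite number by CPRG β-Gal using in-plate standard curves. Growth is reported relative to the screen mean, in which all compounds = 100%, averaged over two screens, and CellTiter-Blue checked uninfected host-cell viability.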
Compound `O=c1[nH]c2cc(C(F)(F)F)c(N3CCOCC3)cc2n(CP(=O)(O)O)c1=O` had a parasite growth of 118 ± 4%.
`COc1cc2ncnc(Nc3ccc(F)c(Cl)c3)c2cc1OCCCN1CCOCC1` [Iressa] displayed a parasite growth of 99 ± 20%.
To `O=C(O)c1cccnc1C(=O)O` [Quinolinic acid] belongs 125 ± 12%; to `O=C(Nc1ccc([N+](=O)[O-])cc1O)Nc1ccccc1Br`, 107 ± 21%; to `O=C1NC(c2cccc([N+](=O)[O-])c2)=CCN1c1ccccc1O` [Icilin], 128 ± 36%.
Under `Cc1nc2c(c(=O)[nH]1)CSCC2` stands 122 ± 32%; under `Cc1c(NC(=O)N2CCOCC2)ccc2c1c1ccccc1n2C(C)C`, 144 ± 4.9%.
To `CC1(C)CCC(C)(C)c2cc(C(=O)Nc3ccc(C(=O)O)cc3)ccc21` belongs 113 ± 4.7%.
Compound `O=C(O)COc1ccc(OCCNC[C@H](O)COc2ccccc2)cc1` [ICI 215,001 hydrochloride] had a parasite growth of 116 ± 14%.
`CC1CCN=C(N)S1` (configuration not stated) [AMT hydrochloride] showed a parasite growth of 70.6 ± 8.5%.
The compound `OC[C@H]1O[C@@H](n2cnc3c(N[C@H]4CCC[C@@H]4O)ncnc32)[C@H](O)[C@@H]1O` displayed a parasite growth of 140 ± 10%.
In turn, `CCOC(=O)C1=C(C)NC(=S)NC1c1cccc(O)c1` (configuration not stated) [Monastrol] came in with a parasite growth of 126 ± 29%.
Under `Clc1cccc(Cl)c1NC1=NCCN1` [Clonidine hydrochloride] stands 153 ± 28%.
`N[C@H](C(=O)O)c1ccc(C(=O)O)c(O)c1` [(S)-4-Carboxy-3-hydroxyphenylglycine] came in with a parasite growth of 143 ± 25%.
Under `Nc1nc2c(cnn2CCc2ccccc2)c2nc(-c3ccco3)nn12` stands 100 ± 39%; under `N[C@H]1CCN(O)C1=O`, 94.9 ± 34%; under `Cc1nn(C)c2nc(NNC(=O)Nc3cc(Cl)nc(Cl)c3)cc(C(C)C)c12`, 97.4 ± 3%.

The record behind these values is the supplement of paper PMC4894684.
